The structures appear in SMILES notation. Several values for one entry are separate records, joined by “and”; a condition that tells them apart may be missing. Identical values can stand only once. The source holds several records for some structures; these can differ, active in one and inactive in another. Activity calls are given as the source filed them. The calls were made as follows, unless noted: active = hit-call score of the fitted dose curve at least 0.9, where 1 is the maximum; inactive = score below 0.9.

Read-out in assay [1]: CD69, CD69 (gene 969)
Put plainly: BSK_SAg_CD69: BioMAP Diversity Plus: SAg Assay for CD69 Biomarker Activity (AID 2283089).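 As to AC50: cell surface CD69 protein quantified by ELISA with fluorescence detection.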 Conditions: primary human HUVEC with PBMC; actives raise or lower the signal. An outline of the steps: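 Primary human vascular co-culture (umbilical vein endothelium with peripheral blood mononuclear cells) exposed to test chemical for 24 h. CD69 levels quantified by fluorescence ELISA; DMSO served as negative control for bidirectional fitting.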

Read-out in assay [2]: Monocyte Chemoattractant Protein-1 (MCP1), CCL2 (gene 6347)
Put plainly: BSK_SAg_MCP1: BioMAP Diversity Plus: SAg Assay for Monocyte Chemoattractant Protein-1 (MCP1) Biomarker Activity (AID 2283090). Conditions: primary human HUVEC with PBMC; actives raise or lower the signal. Summed up: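 MCP-1 levels in the endothelial–PBMC SAg co-culture were quantified by ELISA at 24 h post-dosing; both increases and decreases versus DMSO scored. Cytotoxicity monitored by SRB total protein in parallel cultures.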

Read-out in assay [3]: E-selectin (Homo sapiens) (UniProt P16581)
Put plainly: BSK_SAg_Eselectin: BioMAP Diversity Plus: SAg Assay for Eselectin Biomarker Activity (AID 2283091). Conditions: primary human HUVEC with PBMC; actives raise or lower the signal. An outline of the steps:
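Human umbilical vein endothelial cells co-cultured with peripheral blood mononuclear cells, SAg system. E-selectin is measured by ELISA 24 h after dosing and fitted bidirectionally against DMSO. Cytotoxicity is checked by SRB staining of parallel cultures.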

Read-out in assay [4]: Monokine induced gamma interferon (MIG), CXCL9 (gene 4283)
The experiment in a line: BSK_SAg_MIG: BioMAP Diversity Plus: SAg Assay for Monokine induced gamma interferon (MIG) Biomarker Activity (AID 2283092). The following applies: primary human HUVEC with PBMC; actives raise or lower the signal. Summed up:
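Endothelial cells and PBMC were co-cultured, exposed to test chemicals, and sampled 24 h later. MIG was measured by ELISA, and responses were fitted in both directions relative to DMSO.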

Assay [5] can be described thus: BSK_SAg_PBMCCytotoxicity: PBMC Cytotoxicity Assessment in the BioMAP Diversity Plus: SAg Assay (AID 2283093).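 Also: PBMC viability measured as Alamar Blue reduction fluorescence at 546/580 nm; fitted both ways against DMSO so a hit may be loss or gain of signal.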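 As to AC50: PBMC superantigen activated with SEB plus TSST-1 one hour after compound addition.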 The following applies: primary human HUVEC with PBMC. Summed up:
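Compound added to 75,000 PBMC/well for 1 h; SEB and TSST-1 then added at 20 ng/mL final each; 90 h incubation; Alamar Blue 6 h; read 546/580 nm ex/em. Activity fitted bidirectionally relative to DMSO baseline.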

Read-out in assay [6]: Interleukin-8 (IL8), CXCL8 (gene 3576)
The experiment in a line: BSK_SAg_IL8: BioMAP Diversity Plus: SAg Assay for Interleukin-8 (IL8) Biomarker Activity (AID 2283094). The following applies: primary human HUVEC with PBMC; actives raise or lower the signal. Summed up:
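In this co-culture of human umbilical vein endothelium with peripheral blood mononuclear cells, IL-8 is assayed by ELISA at 24 h. DMSO serves as baseline for bidirectional curve fitting.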

Assay [7] is described as follows: BSK_SAg_Proliferation: Cell Proliferation Assessment in the BioMAP Diversity Plus: SAg Assay (AID 2283095).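 Also: relative cell number as total protein by SRB absorbance in sub-confluent culture.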 The following applies: primary human HUVEC with PBMC. An outline of the steps:
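Readout is SRB-stained protein (560 nm) in a primary human HUVEC and PBMC co-culture; sub-confluent cultures are read at 96 h. Activity is fitted bidirectionally using DMSO as baseline.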

Assay [8] can be described thus: BSK_SAg_SRB: Viability Assessment in the BioMAP Diversity Plus: SAg Assay (AID 2283096).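 Also: cells read one day after compound addition; hits may be either gain or loss of signal compared with DMSO.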 The following applies: primary human HUVEC with PBMC. Summed up:
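Total protein by sulforhodamine B staining, 24 h after dosing, in HUVEC–PBMC co-culture; DMSO-referenced bidirectional fitting.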

Assay [9] deals with human CYP2D6, CYP2D6 (gene 1565) (UniProt P10635). The experiment in a line: NVS_ADME_hCYP2D6: NovaScreen (NVS) CYP450-related Enzyme Activity (ADME) Assay for human CYP2D6 (AID 2283107; active = hit-call score of the fitted dose curve at least 0.9, where 1 is the maximum). How it is done: NVS_ADME_hCYP2D6 is a biochemical, single-readout assay that uses extracted gene-proteins from insect cells in a cell-free assay. Measurements were taken 1 hour after chemical dosing in a 96-well plate.NVS_ADME_hCYP2D6 is one of one assay component(s) measured or calculated from the NVS_ADME_hCYP2D6 assay. It is designed to make measurements of enzyme activity, a form of enzyme reporter, as detected with fluorescence intensity signals by Fluorescence technology.Data from the assay component NVS_ADME_hCYP2D6 was analyzed into 1 assay endpoint. This assay endpoint, NVS_ADME_hCYP2D6, was analyzed in the positive analysis fitting direction relative to Acetonitrile as the negative control and baseline of activity. Using a type of enzyme reporter, loss-of-signal activity can be used to understand changes in the enzymatic activity as they relate to the gene CYP2D6. Furthermore, this assay endpoint can be referred to as a primary readout, because this assay has produced multiple assay endpoints where this one serves a enzymatic activity function. To generalize the intended target to other relatable targets, this assay endpoint is annotated to the cyp intended target family, where the subfamily is xenobiotic metabolism.
Binding assays used specific radioligands (tritiated, iodinated) with non-radioactive competitive displacement ligands in agonist or antagonist protocols (as indicated) and various reference compounds and inhibitors to titrate specific binding to receptors and transporters. Most enzyme assays (CYPs, kinases, phosphatases, proteases, HDACs) used recombinant protein and specific substrates (fluorescence mostly, some colorimetric and radioactive) and inhibitors, followed by a biochemical separation of substrate and product. All assays for the biochemical HTS were initially run in duplicate at a single concentration (10 uM for CYP450 assays and 25 uM for all others). […] Each assay was run with positive and negative controls, and concurrent controls on every plate. […]

E-selectin (Homo sapiens), sequence (P16581 whole entry, looked up): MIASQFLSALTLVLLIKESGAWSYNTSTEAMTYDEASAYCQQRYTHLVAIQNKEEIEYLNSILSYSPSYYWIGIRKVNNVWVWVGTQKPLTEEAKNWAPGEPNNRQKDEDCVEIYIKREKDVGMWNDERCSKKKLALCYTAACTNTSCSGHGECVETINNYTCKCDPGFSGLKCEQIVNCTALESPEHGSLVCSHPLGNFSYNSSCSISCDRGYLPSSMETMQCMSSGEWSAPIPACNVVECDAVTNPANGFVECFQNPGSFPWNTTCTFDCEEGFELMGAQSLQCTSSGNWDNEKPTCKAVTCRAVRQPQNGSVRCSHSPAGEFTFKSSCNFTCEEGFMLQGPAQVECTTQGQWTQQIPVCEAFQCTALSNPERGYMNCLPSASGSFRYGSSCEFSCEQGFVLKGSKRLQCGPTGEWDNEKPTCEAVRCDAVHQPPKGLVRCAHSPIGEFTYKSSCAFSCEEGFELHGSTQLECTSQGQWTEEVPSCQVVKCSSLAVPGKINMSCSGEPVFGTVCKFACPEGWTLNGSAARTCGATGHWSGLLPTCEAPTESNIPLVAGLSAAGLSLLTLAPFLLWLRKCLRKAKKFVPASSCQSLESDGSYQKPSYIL
human CYP2D6, CYP2D6 (gene 1565), sequence (P10635 whole entry, looked up): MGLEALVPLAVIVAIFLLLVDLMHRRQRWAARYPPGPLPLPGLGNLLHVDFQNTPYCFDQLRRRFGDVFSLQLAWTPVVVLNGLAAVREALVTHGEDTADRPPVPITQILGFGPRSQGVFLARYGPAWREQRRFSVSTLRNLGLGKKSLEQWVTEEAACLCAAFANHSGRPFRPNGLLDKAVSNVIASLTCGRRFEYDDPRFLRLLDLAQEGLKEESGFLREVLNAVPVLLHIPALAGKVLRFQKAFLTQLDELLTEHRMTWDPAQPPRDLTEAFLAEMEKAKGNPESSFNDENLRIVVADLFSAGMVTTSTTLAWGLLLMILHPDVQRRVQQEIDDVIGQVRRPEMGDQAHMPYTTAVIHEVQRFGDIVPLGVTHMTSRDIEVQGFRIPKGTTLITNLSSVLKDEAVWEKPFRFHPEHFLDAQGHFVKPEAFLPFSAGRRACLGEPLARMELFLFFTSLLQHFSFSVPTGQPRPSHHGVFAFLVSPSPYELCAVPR

In the case of `CCO[Si](C)(OCC)OCC`, the result in [1], in [2], in [3], in assay [4], in [5] and in assay [6] was inactive. Also, the result in [7] and in assay [8] was inactive.

As to `COCc1c(C(C)C)nc(C(C)C)c(/C=C/[C@@H](O)C[C@@H](O)CC(=O)O)c1-c1ccc(F)cc1`, the concentration at half-maximal activity (AC50) (in general, the concentration giving half of the maximal activity seen) is 29.3 nM (active) in assay [1]; 21.5 nM (active) in assay [3]; 7.83 nM (active) in assay [6]; 18.5 nM (active) in assay [7]; 35.5 nM (active) in [8]. For the same molecule, the outcome in assay [2], in [4] and in [5] was inactive.

With `O=C(c1ccc(O)cc1)c1ccc(O)cc1O`, the result in assay [1], in assay [2], in assay [3], in [4], in assay [5] and in assay [6] was inactive. Besides, the outcome in assay [7] and in assay [8] was inactive. In addition, the AC50 in assay [7] was 14200 nM (active).

With `CN1C(=O)N(C)C(O)C1O` (stereo unspecified), the outcome in assay [1], in [2], in [3], in assay [4], in [5] and in assay [6] was inactive. Also, the outcome in assay [7] and in assay [8] was inactive.

With `N#[N+]c1ccc2c(S(=O)(=O)[O-])cccc2c1O`, the result in assay [1], in assay [2], in assay [3], in [4], in [5] and in assay [6] was inactive. The result in assay [7] and in assay [8] was inactive. For the same molecule, the AC50 in assay [9] is 3970 nM (active).

Consider `CCOc1nc(F)cc2nc(S(=O)(=O)Nc3c(Cl)cccc3C(=O)OC)nn12`, for which the result in assay [1], in [2], in assay [3], in assay [4], in [5] and in assay [6] was inactive. Also, the outcome in [7] and in assay [8] was inactive.

On to `Nc1ccc(N)c(Cl)c1`, for which the concentration at half-maximal activity (AC50) in assay [1] was 22.9 µM (active) and 18.4 µM (active); in [2] it was 30.8 µM (active) and 31.3 µM (active); in [3], 19.4 µM (active) and 22.2 µM (active); in [4], 30.4 µM (active) and 31.3 µM (active); in assay [5], 16.4 µM (active) and 15.4 µM (active); in [6], 30800 nM (active). Moreover, the AC50 in assay [7] was 14.8 µM (active) and 12.7 µM (active); in assay [8], 27700 nM (active). In addition, the result in assay [6] was inactive.

Turning to `CC1OC1C1CCC2(C)OC2C1` (stereo unspecified), the result in [1], in assay [2], in assay [3], in assay [4], in assay [5] and in assay [6] was inactive. The result in [7] and in assay [8] was inactive.

In the case of `O=Nc1ccc(O)cc1`, the result in [1], in assay [2], in assay [3], in assay [4], in assay [5] and in assay [6] was inactive. Moreover, the outcome in [7] and in [8] was inactive. For the same molecule, the AC50 in assay [9] is 3790 nM (active).

Values taken from PubChem BioAssay (EPA / NIEHS).
